Assay outcomes: PubChem BioAssay, Buhrlage Lab, Dana-Farber Cancer Institute and Novartis Institutes for BioMedical Research (Cambridge, Mass)
USP17 block = human USP17-like deubiquitinase inhibition. A8MUK1. purified USP17, Ub-rhodamine cleavage fluorescence, 3 h. inhibition, % at 50 µM. 47,000 tested, 6.5% active. AID 1645855
Target sequence (A8MUK1 whole entry, looked up): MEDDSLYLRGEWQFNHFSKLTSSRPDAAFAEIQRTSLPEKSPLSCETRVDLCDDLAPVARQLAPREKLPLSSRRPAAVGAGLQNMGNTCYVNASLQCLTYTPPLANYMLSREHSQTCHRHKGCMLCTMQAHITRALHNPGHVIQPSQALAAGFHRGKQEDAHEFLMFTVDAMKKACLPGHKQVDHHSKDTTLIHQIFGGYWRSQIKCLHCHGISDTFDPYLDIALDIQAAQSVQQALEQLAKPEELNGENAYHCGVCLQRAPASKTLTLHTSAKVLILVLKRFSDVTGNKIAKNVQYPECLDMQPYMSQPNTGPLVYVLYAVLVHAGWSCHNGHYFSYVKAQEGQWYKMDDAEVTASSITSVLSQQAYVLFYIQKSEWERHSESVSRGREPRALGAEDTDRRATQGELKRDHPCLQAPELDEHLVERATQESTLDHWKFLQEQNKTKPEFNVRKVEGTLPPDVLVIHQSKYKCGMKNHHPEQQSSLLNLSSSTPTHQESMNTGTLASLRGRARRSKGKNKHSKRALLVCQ
USP30 block = inhibitors of human USP30 deubiquitinase; Q70CQ3; purified USP30, Ub-rhodamine cleavage fluorescence; inhibition, % at 25 µM; 47,000 tested, 5.3% active
USP28 block = blocks human USP28 ubiquitin-rhodamine cleavage. Q96RU2. purified USP28, Ub-rhodamine cleavage fluorescence, 30 min. inhibition, % at 25 µM. 47,000 tested, 3% active
Of the large screens only hits and unclear results are named; the others gave an inactive call. Compounds with a hit are over-represented: about 11% of the library has one in this group of screens. Rule as the data show it: active = inhibition above about 30%; inactive = the rest.

O=C(Cn1cc(C(=O)c2ccccc2)c(=O)c2cc(F)ccc21)Nc1ccc2c(c1)OCCO2	none
COc1cc2c(cc1OC)-c1cc(Oc3ccc4cccnc4c3)nc(=O)n1CC2	USP17 block 49
O=c1ccc(-c2noc(CCC3CCCC3)n2)c[nH]1	USP28 block 43
CCn1c(SCC(=O)N2CCc3ccccc32)nnc1C1CC1	none (no result: USP30 block, USP28 block)
COc1ccc(NC(=O)CN2C(=O)c3ccccc3Sc3ccc(C(=O)N4CCCC4)cc32)c(OC)c1	USP17 block 55, USP30 block 49
COc1cccc(OCCOc2ccc(-c3nc4sc5c(c4c(=O)[nH]3)CCCC5)cc2OC)c1	none
O=C(c1ccc(F)cc1Cl)N(c1ccccn1)C1CCCCC1	none (no result: USP17 block)
CNc1nc2c(c(=O)n1Cc1ccccc1)CN(C(=O)Nc1ccccc1)CC2	none
COc1ccc(NC(=O)c2cccc(-c3noc(C)n3)c2)c(OC)c1	none
CCc1ccc(C2CN3C(=O)CN(Cc4ccco4)C(=O)[C@]3(C)c3[nH]c4ccccc4c32)cc1 (some centres undefined)	none
O=C(Nc1cc2c3c(c1)CC(=O)N3CCC2)c1ccc(F)cc1	none
O=c1[nH]c(C2CCN(S(=O)(=O)c3cccc4ccccc34)CC2)nc2c1nnn2Cc1ccccc1Cl	USP30 block 31, USP28 block 33
CC1CCCCN1c1nc(F)c2c(c1F)S(=O)(=O)CCN2Cc1cccnc1 (centres undefined)	USP17 block 35
CC(=O)c1cccc(NC(=O)c2ccc(N3CCCCC3)nn2)c1	USP17 block 49.3, USP30 block 56.8
CCc1ccccc1NC(=O)Cn1c(=O)n(CCC(=O)NCC2CCCO2)c(=O)c2cc(OC)c(OC)cc21 (centres undefined)	USP17 block 30
CC(=O)NC1CN(C(=O)Cn2c(C)cc3ccccc32)C2(CCNCC2)C1 (centres undefined)	none
Cc1sc(NC(=O)CN2CCc3ccccc3C2)nc1-c1ccc2c(c1)CCN2C(=O)C1CCCCC1	USP17 block 54
CC(NC(=O)c1ccc2c(=O)n3c(nc2c1)CCCCC3)c1ccccc1 (centres undefined)	none
COc1cccc(N2CCN(CC3C(=O)O[C@@H]4C[C@@]5(C)CCC=C(C)C5=C[C@H]34)CC2)c1 (some centres undefined)	none
Cn1cncc1C(=O)N[C@@H]1C[C@@H](Oc2ccccc2)[C@H](O)[C@H]1O	none
c1ccc(-n2nnc(-c3noc(-c4ccncc4)n3)c2-c2ccncc2)cc1	none
CC(=O)c1ccc(N2CCN(C(=O)c3sc(N4CCCC4=O)nc3C(C)C)CC2)cc1	none
CC(=O)c1cc2c(cc1NC(=O)c1cc(S(=O)(=O)N3CCCC3)cn1C)OCO2	none
COc1ccc(C(=O)Nc2ccc(-c3ccccc3)cc2)cc1OC	none
CCOC(=O)c1c(C)nc2n(Cc3ccccc3)c3ccccc3n12	USP30 block 61
CCc1ccccc1NC(=O)CCN1C(=O)c2ccccc2Sc2ncccc21	none
Cc1sc(NC(=O)C2CCCCC2)nc1-c1ccccc1	none
O=C(Nc1cccc(-c2nc3cnccc3o2)c1)c1cccc(F)c1	USP17 block 76 (no result: USP30 block, USP28 block)
COc1ccccc1NC(=O)CNC(=O)c1nn(-c2ccc(OC)c(OC)c2)c(=O)c2ccccc12	USP17 block 68.2
Cc1sc(NC(=O)C2CCCC2)nc1-c1ccc2c(c1)CCN2C(=O)C1CCCCC1	none
Cc1ccc(NC(=O)Cn2cc(C(=O)c3ccccc3)c(=O)c3cc(C)ccc32)cc1	none
COc1ccc(S(=O)(=O)N2CCC3(CC2)CC3c2nnc3n2CCCCC3)cc1C (centres undefined)	none
Cc1ccccc1Nc1nc(N)nc(CSc2ccc(Cl)cc2)n1	none
CC(=O)Nc1ccc(NC(=O)c2ccc3c(c2)CC(c2ccccc2)OC3=O)cc1 (centres undefined)	none
Cc1ccc(CNC(=O)N2CCC(c3nc(C(=O)N4CCCC4)c(C)o3)CC2)cc1	none
CCC(=O)Nc1nc(-c2ccc(C)cc2)ns1	USP17 block 46
O=c1c2cc(-c3ccc(F)cc3)nn2ccn1Cc1noc(CN2CCCCC2)n1	none
CCOC(=O)Cc1cc(O)cc(O)c1C(=O)CCCCCC(C)O (centres undefined)	none
COc1cc(=O)[nH]c(SCC(=O)Nc2cccc(C)c2)n1	none
COc1ccc(C2CC(=O)C3=C(C2)Nc2ccccc2N(C(=O)c2ccccc2)C3c2cc(OC)c(OC)c(OC)c2)cc1OC (centres undefined)	none
O=c1[nH]c(C2CCN(S(=O)(=O)c3ccc(S(=O)(=O)N4CCOCC4)cc3)CC2)nc2c1nnn2Cc1ccc(F)cc1	none
Cc1cc(C)cc(N2CC(c3nnc(NC(=O)CCCc4ccccc4)s3)CC2=O)c1 (centres undefined)	none
c1coc(-c2nc3ccccc3n2CCC2CCCCC2)c1	USP17 block 36
COc1ccc(CNC(=O)c2ccc(-c3ccc(N4CCCC4)nn3)cc2)c(OC)c1	none
CCOc1ccccc1CNC(=O)CCCN1C(=O)C(c2ccccc2)Oc2cccnc21 (centres undefined)	none
CC12C=CC3(O1)C(C(=O)N(C1CCCCCC1)C3C(=O)NC1CCCCC1)C2C(=O)Nc1ccc(F)cc1 (centres undefined)	none
O=C(Cn1cccc1-c1nnc(C2CC2)o1)N1CCc2ccccc2C1	none
CCc1ccccc1NC(=O)c1ccc(CN(c2ccc(C)c(C)c2)S(C)(=O)=O)cc1	none
CCOC(=O)C1(Cc2cc(-c3ccc(F)cc3)no2)CCN(Cc2cccc(O)c2)CC1	none
COc1ccc(NC(=O)Cn2c(=O)n(CCCC(=O)NCCc3ccc(OC)c(OC)c3)c(=O)c3ccccc32)cc1Cl	none
Cc1cccc(CC(=O)N2CCC([C@@H]3C[C@H](C(F)F)n4ncnc4N3)CC2)c1	none
CC1(C)OC(=O)[C@@]2(C)N[C@]1(C)C[C@@H]2C(=O)Nc1ccccc1	none
COc1cc2c(cc1OC)C(c1ccccc1)N(C(=O)c1ccncc1)CC2 (centres undefined)	none
N#Cc1ccc(NC(=O)Nc2cccn(Cc3ccc(F)cc3)c2=O)cc1	USP17 block 93.4, USP28 block 84.4
CCOc1ccc2c(c1)c(=O)c(C(=O)c1ccc(F)cc1)cn2CC(=O)Nc1ccccc1	none
COc1cccc(NC(=O)CCCSc2nc3ccccc3[nH]2)c1	USP28 block 37
CC(OC(=O)c1c2c(nc3ccccc13)CCC(C(C)(C)C)C2)C(=O)Nc1cccc([N+](=O)[O-])c1 (centres undefined)	none
CCCC(O)CCCCCCCc1cc(O)cc(O)c1C(=O)OC(CCC)CCCCCCCc1cc(O)cc(O)c1 (centres undefined)	USP17 block 91.1
COc1ccccc1-n1nnc(C(=O)Nc2ccc(Oc3ccccc3)cc2)c1C	USP28 block 52
COc1cccc(NC(=O)Cn2c3ccccc3n3c(=O)cc(-c4ccccc4)nc23)c1	none (no result: USP17 block)
CC1=C(c2ccc(F)cc2)S(=O)(=O)NC1=NCC(=O)Nc1cccc(F)c1	USP17 block 40.7, USP30 block 57.8
CC1Cc2ccccc2N1C(=O)CSc1nnc(-c2ccc3c(c2)OCCO3)n1C (centres undefined)	none
COc1ccc(C(=O)Nc2cc3c4c(c2)C(C)C(=O)N4CCC3)cc1 (centres undefined)	USP28 block 52
O=C(NCc1ccc2c(c1)OCO2)c1[nH]nc2c1COc1ccccc1-2	USP17 block 60, USP30 block 39, USP28 block 31
CCn1c(SCC(=O)N2CCc3ccccc32)nnc1-c1ccc2c(c1)OCCO2	USP17 block 57.9, USP30 block 74.2
Fc1cccc(-c2cc3nccc(C4CCCNC4)n3n2)c1 (centres undefined)	none
O=C(Cc1cccc(Cl)c1)NCCN1CCC(O)(c2cccc(F)c2)CC1	USP30 block 34
CC1=C(c2ccc(Cl)cc2)S(=O)(=O)NC1=NCC(=O)Nc1ccc(F)cc1	USP17 block 64.1, USP30 block 43.6
CCOCC1CN(C(=O)c2ccnnc2)Cc2cnn(CC)c21 (centres undefined)	none
COc1ccc2[nH]c(CN3CCOC(c4nc(C)cc(C)n4)C3)cc2c1 (centres undefined)	none
Cc1nn(S(=O)(=O)Cc2ccccc2)c(C)c1Cl	none
